# Assays:
# Assay in all cases: growth inhibition (% activity, log2 RLU normalised to DMSO / staurosporine); higher = more growth inhibition
# Details in all cases: 33 µM
# DIPGX29 = system: DIPGX29 (H3.3 K27M diffuse intrinsic pontine glioma line)
# How it was run: (§1)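 The growth-inhibition value is the median over replicates. pHGG cell lines and H9-derived neural stem cells on Geltrex-coated 384-well plates received approved drugs by pin tool at a single final concentration of about 33 μM, in triplicate, for 7 days at 37 °C, 5% CO2. CellTiter-Glo luminescence was log2-transformed and normalised per plate to % activity between solvent and positive control wells.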
# DIPGX37 = system: DIPGX37 (H3.3 K27M diffuse intrinsic pontine glioma line)
# How it was run: as §1
# DIPGX7 = system: DIPGX7 (H3.3 K27M diffuse intrinsic pontine glioma line)
# How it was run: as §1
# DIPGX9 = system: DIPGX9 (diffuse intrinsic pontine glioma line)
# How it was run: as §1
# HGGX39 = system: HGGX39 (paediatric high-grade glioma line)
# How it was run: as §1
# HGGX6 = system: HGGX6 (H3.3 G34R paediatric high-grade glioma line)
# How it was run: as §1
# HNSC = system: HNSC
# How it was run: as §1
# SUDIPGIV = system: SUDIPGIV (diffuse intrinsic pontine glioma line)
# How it was run: as §1
# SUDIPGVI = system: SUDIPGVI (diffuse intrinsic pontine glioma line)
# How it was run: as §1
# SUDIPGXIII = system: SUDIPGXIII (diffuse intrinsic pontine glioma line)
# How it was run: as §1
Compound,growth inhibition (DIPGX29),growth inhibition (DIPGX37),growth inhibition (DIPGX7),growth inhibition (DIPGX9),growth inhibition (HGGX39),growth inhibition (HGGX6),growth inhibition (HNSC),growth inhibition (SUDIPGIV),growth inhibition (SUDIPGVI),growth inhibition (SUDIPGXIII)
CC(C)c1nc(CN(C)C(=O)N[C@@H](CCN2CCOCC2)C(=O)N[C@H](CC[C@H](Cc2ccccc2)NC(=O)OCc2cncs2)Cc2ccccc2)cs1,3.78%,0.997%,0.492%,2.24%,2.07%,1.63%,1.95%,-0.101%,3.61%,-0.613%
CCOC(=O)CCC(=O)O[C@H]1[C@H](O[C@@H]2[C@@H](C)[C@H](O[C@H]3C[C@@](C)(OC)[C@@H](O)[C@H](C)O3)[C@@H](C)C(=O)O[C@H](CC)[C@@](C)(O)[C@H](O)[C@@H](C)C(=O)[C@H](C)C[C@@]2(C)O)O[C@H](C)C[C@@H]1N(C)C,-2.45%,-0.105%,1.67%,-1.7%,-1.58%,-2.75%,19.9%,-1.78%,-9.9%,2.09%
Cc1c(O)c(=O)ccn1C,-0.259%,-0.497%,-0.173%,1.03%,0.26%,1.77%,-3.85%,-2.04%,0.573%,–
CN1C(C(=O)Nc2ccccn2)=C(O)c2sccc2S1(=O)=O,-1.4%,1.63%,-0.195%,1.24%,0.358%,0.485%,-0.824%,-4.89%,0.891%,-0.625%
N=C(N)c1ccc(N=NNc2ccc(C(=N)N)cc2)cc1,-2.11%,-3.98%,-0.967%,-1.13%,7.13%,4.38%,-4.44%,15.4%,0.511%,–
CCC(C)n1ncn(-c2ccc(N3CCN(c4ccc(OCC5COC(Cn6cncn6)(c6ccc(Cl)cc6Cl)O5)cc4)CC3)cc2)c1=O (configuration not stated),-0.782%,1.27%,1.59%,1.24%,4.33%,1.37%,7.95%,1.44%,1.98%,–
O=C(O)c1cc(/N=N/c2ccc(S(=O)(=O)Nc3ccccn3)cc2)ccc1O,1.07%,-1.79%,1.57%,0.949%,1.21%,1.04%,-0.205%,0.115%,1.96%,-0.524%
C=C(c1ccc(C(=O)O)cc1)c1cc2c(cc1C)C(C)(C)CCC2(C)C,8.85%,-3.45%,11%,10.4%,12.4%,9.38%,14.6%,6.25%,9.87%,–
C[C@@H](O)[C@H]1C(=O)N2C(C(=O)OCOC(=O)C(C)(C)C)=C(SC3CN(C4=NCCS4)C3)[C@H](C)[C@H]12,-0.211%,2.3%,0.926%,0.809%,1.15%,0.471%,-0.363%,-0.736%,2.12%,–
C#C[C@]1(O)CC[C@H]2[C@@H]3CCC4=CC(=O)CC[C@@H]4[C@H]3CC[C@@]21C,-0.22%,3.5%,1.4%,2.42%,4.07%,7.23%,6.68%,-0.735%,0.661%,–
CCn1cc(C(=O)O)c(=O)c2ccc(C)nc21,-2.16%,-2.18%,-0.91%,0.0696%,-0.871%,0.278%,-2.82%,-0.499%,-1.38%,–
CCCS(=O)(=O)Nc1ccc(F)c(C(=O)c2c[nH]c3ncc(-c4ccc(Cl)cc4)cc23)c1F,0.0739%,1.21%,-0.987%,0.227%,-0.449%,2.46%,10.9%,-3.02%,1.21%,1.79%
CC(C)NCC(O)COc1cccc2ccccc12 (configuration not stated),-0.19%,-0.496%,-0.508%,1.12%,0.98%,0.0936%,-3.29%,-1.1%,0.673%,–
Cc1ncc([N+](=O)[O-])n1CC(C)O (configuration not stated),-2.47%,-0.804%,-1.3%,0.505%,-1.86%,0.138%,-4.53%,-1.52%,-0.382%,–
O=C(O)c1cccnc1Nc1cccc(C(F)(F)F)c1,-0.796%,3.58%,-0.0228%,0.51%,1.81%,2.52%,-1.26%,-3.93%,2.23%,–
COC(=O)C1=CO[C@@H](O[C@@H]2O[C@H](CO)[C@@H](O)[C@H](O)[C@H]2O)[C@@H]2C(CO)=CC[C@H]12,-1.79%,-0.171%,-2.08%,0.601%,0.266%,2.37%,-2.11%,-1.32%,-2.76%,–
N#CC1(c2ccc(NC(=O)c3cccnc3NCc3ccncc3)cc2)CCCC1,1.93%,-3.69%,2.91%,3.39%,8.17%,4.45%,1.96%,7.08%,-1.37%,–
COc1cc2c(cc1OC)CC(=O)N(CCCN(C)C[C@H]1Cc3cc(OC)c(OC)cc31)CC2,-0.791%,1.83%,1.52%,1.21%,2.26%,0.769%,7.75%,0.5%,1.04%,–
C[C@H](N)[C@H](O)c1cccc(O)c1,2.35%,0.0235%,1.7%,1.54%,5.08%,0.73%,3.77%,1.73%,4.42%,1.04%
Oc1c(Br)cc(Br)c2cccnc12,-0.427%,0.213%,1.4%,1.88%,2.61%,1.93%,-0.441%,0.619%,2.93%,–
CC[C@H]1OC(=O)[C@H](C)[C@@H](O[C@H]2C[C@@](C)(OC)[C@@H](O)[C@H](C)O2)[C@H](C)[C@@H](O[C@@H]2O[C@H](C)C[C@H](N(C)C)[C@H]2O)[C@](C)(O)C[C@@H](C)[C@@H]2N[C@@H](COCCOC)O[C@H]([C@H]2C)[C@]1(C)O,-1.13%,-1.4%,-1.51%,-0.804%,-0.699%,-1.07%,-4.19%,-1.28%,-0.768%,–
CN(C)CCC=C1c2ccccc2CCc2ccccc21,0.114%,2.57%,1.28%,1.79%,5.11%,2.03%,0.41%,1.93%,2.05%,–

Compound,growth inhibition (DIPGX29),growth inhibition (DIPGX37),growth inhibition (DIPGX7),growth inhibition (DIPGX9),growth inhibition (HGGX39),growth inhibition (HGGX6),growth inhibition (HNSC),growth inhibition (SUDIPGIV),growth inhibition (SUDIPGVI),growth inhibition (SUDIPGXIII)
CCCN1CCCC[C@H]1C(=O)Nc1c(C)cccc1C,-0.141%,1.83%,0.26%,0.846%,2.25%,1.44%,-0.32%,-1.01%,0.908%,–
CCCc1nc(C)c2c(=O)nc(-c3cc(S(=O)(=O)N4CCN(CC)CC4)ccc3OCC)[nH]n12,-1.2%,-1.39%,-0.617%,0.618%,1.97%,2.02%,-2.13%,0.711%,0.112%,–
O=c1ccc2ccccc2o1,0.12%,0.196%,-0.587%,2.02%,1.94%,0.845%,-0.623%,-0.0159%,1.45%,–
CC1(C)S[C@@H]2[C@H](NC(=O)Cc3ccccc3)C(=O)N2[C@H]1C(=O)O,-0.211%,1.76%,0.712%,0.921%,2.76%,0.0221%,1.53%,0.754%,0.396%,–
CC[C@@H]([C@H](C)O)n1ncn(-c2ccc(N3CCN(c4ccc(OC[C@@H]5CO[C@@](Cn6cncn6)(c6ccc(F)cc6F)C5)cc4)CC3)cc2)c1=O,-3.19%,-0.0907%,-0.181%,-2.09%,-0.245%,-1.15%,-2.54%,-2.62%,-1.64%,0.673%
Cc1c(Nc2ncccc2C(=O)O)cccc1C(F)(F)F,0.454%,2.84%,0.522%,1.64%,1.78%,3.08%,1.18%,-3.76%,2.1%,–
COC1=C(OC)C(=O)C(CCCCCCCCCCO)=C(C)C1=O,3.13%,3.03%,2.61%,2.12%,2.64%,3.84%,5.4%,1.6%,3.24%,2.03%
Cc1onc(-c2ccccc2)c1-c1ccc(S(N)(=O)=O)cc1,0.8%,1.05%,0.883%,0.672%,3.67%,2.37%,-0.462%,-2.73%,2.54%,–
CC[C@H]1OC(=O)[C@H](C)[C@@H](O[C@H]2C[C@@](C)(OC)[C@@H](O)[C@H](C)O2)[C@H](C)[C@@H](O[C@@H]2O[C@H](C)C[C@H](N(C)C)[C@H]2O)[C@](C)(O)C[C@@H](C)/C(=N\OCOCCOC)[C@H](C)[C@@H](O)[C@]1(C)O,-1.55%,-0.523%,-0.0281%,1.56%,1.63%,0.659%,-0.847%,0.447%,-0.66%,–
Cc1ccc(S(=O)(=O)NC(=O)NN2CCCCCC2)cc1,-1.75%,0.973%,-0.7%,-1.05%,0.24%,1.06%,-3.09%,-2.7%,-0.0433%,–
CCCCOc1ccc(C(=O)CCN2CCCCC2)cc1,3.95%,1.81%,13%,3.6%,8.09%,7.94%,6.88%,0.947%,1.6%,1.44%
O[C@@H]1CO[C@H]2[C@@H]1OC[C@@H]2O,-2.46%,0.0638%,-2.43%,-0.699%,0.692%,0.785%,-3.92%,-2.68%,-0.216%,–
CC(C)(C)C(=O)C(Oc1ccc(Cl)cc1)n1ccnc1 (configuration not stated),0.826%,1.56%,3.93%,1.25%,5.9%,4.74%,5.37%,7.06%,2.6%,–
N=c1nc(N2CCCCC2)cc(N)n1O,0.473%,-0.191%,0.732%,-0.0641%,-0.0574%,-3.42%,1.05%,-0.657%,1.35%,-1.69%
N#CC(c1ccc(Cl)cc1)c1c(Cl)cc(-n2ncc(=O)[nH]c2=O)cc1Cl (configuration not stated),-3.67%,-2.44%,-2.85%,-2.54%,-2.75%,-3.94%,-1.15%,-2.27%,-3.68%,0.254%
CCCCCCCN(CC)CCCC(O)c1ccc(NS(C)(=O)=O)cc1 (configuration not stated),-0.358%,0.859%,2.25%,1.97%,2.78%,0.985%,-2.1%,0.633%,1.61%,–
CC(C)[C@H]1CC[C@H](C(=O)N[C@H](Cc2ccccc2)C(=O)O)CC1,-0.743%,0.294%,0.0113%,0.231%,1.32%,1.09%,-0.0956%,-1.21%,-0.179%,–
CN1CCOC(c2ccccc2)c2ccccc2C1 (configuration not stated),-3.82%,-1.11%,-0.00387%,-2.6%,-1.87%,-4.34%,19.3%,-1.45%,-8.5%,2.52%
CC(C)(C#N)c1cc(Cn2cncn2)cc(C(C)(C)C#N)c1,1.13%,0.615%,0.764%,-0.00856%,0.325%,1.21%,2.39%,-0.235%,2.45%,1.01%
CC(C)(C)NCC(O)c1ccc(O)c(CO)c1 (configuration not stated),-2.88%,-1.32%,-0.0436%,-1.85%,-1.15%,1.2%,-1.34%,1.26%,-4.26%,1.25%
COC(=O)N/N=C/c1c[n+]([O-])c2ccccc2[n+]1[O-],2.48%,4.18%,1.83%,0.689%,2.31%,0.191%,4.92%,3%,5.18%,-3.09%
